Screens: PubChem BioAssay, National Center for Advancing Translational Sciences (NCATS)
HP1b binding inh = inhibitors of HP1-beta chromodomain binding to methylated histone tails; 0.56% of 390,000 active; Potency, µM (top dose mostly 114 µM), for the others: top-dose activity change, negative = inhibition, usual class: inhibitors; AlphaScreen HP1-beta / biotin-H3K9me3 peptide binding; P83916; AID 540317; also: nearly all actives have a fitted effect of over 70% in size
Target sequence (P83916 whole entry, looked up): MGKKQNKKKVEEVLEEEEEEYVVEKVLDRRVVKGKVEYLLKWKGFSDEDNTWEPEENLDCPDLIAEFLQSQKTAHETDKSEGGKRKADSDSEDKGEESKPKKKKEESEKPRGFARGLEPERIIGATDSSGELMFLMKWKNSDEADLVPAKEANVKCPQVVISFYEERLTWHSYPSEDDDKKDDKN
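AlphaScreen: HP1-beta (50 nM) preformed 30 min with biotin-H3(1-18)K9me3 peptide (50 nM) in PBS pH 7.4, 0.01% Tween-20. Compound added for 30 min at RT, then streptavidin donor/nickel chelate acceptor beads (10 ug/mL) for 30 min.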
JMJD2A Tudor = inhibitors of human JMJD2A Tudor domain; AlphaScreen JMJD2A-Tudor / H3K4me3 peptide binding; Potency, µM (highest dose often 114 µM), for inactives: at the highest dose activity change, negative = inhibition, actives largely listed as inhibitors; 4.4% of 390,000 active; AID 504339; also: % is scaled to controls: 0 for no effect and ±100 for the full control effect; nearly all actives have a fitted effect of over 50% in size
Sfp inh = Sfp phosphopantetheinyl transferase inhibition; Q9F4F7; Biochemical Sfp PPTase activity, qHTS; Potency, µM, for inactives: largest response in the series, negative = inhibition, hits mostly inhibitors; 3.5% of 310,000 active;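 also: the enzyme is Sfp with the accession as filed and its product quenches rhodamine fluorescence; 0% = enzyme reaction without inhibitor and -100% = no enzyme wells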
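Sfp 15 nM + cpd, 15 min RT; start w/ rhodamine-CoA 5 uM, BHQ-2-YbbR 12.5 uM (final); 50 mM Hepes pH 7.6, 10 mM MgCl2, 0.01% NP-40, 0.01% BSA; read 525/598 nm at 0 and 30 min.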
BAZ2B inh = blocks human BAZ2B; Potency, µM (series often up to 114 µM), inactives show at the top dose activity change, negative = inhibition, actives largely listed as inhibitors; 4.4% of 360,000 active; AID 504333; AlphaScreen BAZ2B-H3K14Ac peptide displacement; Q9UIF8; also: % is scaled to controls: 0 for no effect and ±100 for the full control effect; nearly all actives have a fitted effect of over 60% in size
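BAZ2B (50 nM) with biotin-H3(5-23)K14Ac peptide (50 nM) in PBS pH 7.4, 0.01% Tween-20, preformed 30 min, then compound 30 min at room temperature; top concentration 110uM. AlphaScreen streptavidin donor/nickel chelate acceptor beads (10 ug/mL final), 20 min dark, signal read.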
G9a inh = blocks human histone lysine methyltransferase G9a | Q96KQ7 | G9a H3K9 monomethylation, AlphaScreen, 2 h | Potency, µM (series often up to 102 µM), inactives show at the top dose activity, negative = inhibition, most hits filed as inhibitors | 8.8% of 350,000 active; also: % is scaled to controls: 0 for no effect and ±100 for the full control effect; nearly all actives have a fitted effect of over 75% in size
Target sequence (Q96KQ7 913-1193 limits assumed): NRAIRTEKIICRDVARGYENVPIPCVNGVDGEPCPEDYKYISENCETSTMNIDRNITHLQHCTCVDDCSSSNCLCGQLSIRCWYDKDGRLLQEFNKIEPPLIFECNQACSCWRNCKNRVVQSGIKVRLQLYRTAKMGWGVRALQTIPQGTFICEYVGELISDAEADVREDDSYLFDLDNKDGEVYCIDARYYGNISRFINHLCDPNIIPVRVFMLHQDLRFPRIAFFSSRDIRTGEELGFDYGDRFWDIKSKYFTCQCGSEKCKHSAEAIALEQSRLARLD
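Chemiluminescent proximity detection of H3K9 monomethylation, read after 10 min bead incubation in the dark. Reaction: 20 nM G9a, 500 nM biotin-H3K9 peptide, 20 uM SAM cofactor, 2 h, room temperature, following 15 min enzyme-compound preincubation.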
An asterisk follows results filed as active; ? = inconclusive; / = no result shown; ! = not active in a repeat; [ ] = another dose, or the depositor's remark. In the library only some 12% were active in any assay of this set; here they are far more common. Calls follow the shape of the dose curve; as a rule, active = well fitted curve in the direction sought with a large enough effect; inconclusive = small, poorly fitted or top-dose-only effect, or another doubt; inactive = no such curve, though single readings can be large; an effect the other way counts as inactive or inconclusive. Potency is read from the fitted curve at half-maximal effect.

SMILES	HP1b binding inh	JMJD2A Tudor	Sfp inh	BAZ2B inh	G9a inh
COc1ccc(-n2c(-c3ccccc3[N+](=O)[O-])nc3ccccc3c2=O)cc1	-18%	?	-4%	?	21%
O=C(c1csnn1)N1CCC[C@@]2(CCN(Cc3ccncc3)C2)C1	/	/	-5%	/	-3%[12.7 µM]
Cc1ccccc1-n1c(O)c(C(c2ccncc2)c2c(O)n(-c3ccccc3C)c(=O)[nH]c2=O)c(=O)[nH]c1=O	22%	-11%	-22%	?	25µM*
COc1ccc(OC)c(NC(=O)C2C(C(=O)O)C3(Cl)C(Cl)=C(Cl)C2(Cl)C3(Cl)Cl)c1 (stereo not drawn)	9%	-19%	-1%	-31%	45µM*
C[C@@]12C=CC(=O)C=C1CCC1C2CC[C@]2(C)C(=O)CCC12 (stereo partly drawn)	/	/	9%	/	/
Cn1c(CCCC(=O)O)nc2cc(N(CCCl)CCCl)ccc21	/	/	-12%	/	?
C=CCn1c(=O)c(C=Nc2cccc([N+](=O)[O-])c2)c(O)n(CCCC)c1=O	-11%	?	-15%	-36%[57.1 µM]	71µM*
C/C(O)=C1\C(=O)[C@@H]2[C@H]3c4c[nH]c5cccc(c45)C[C@H]3C(C)(C)N2C1=O	/	/	56µM*	/	25µM*!
O=c1[nH]c(=O)n(-c2ccccc2)c(O)c1/C=C1/C(c2ccccc2)=Nc2ccccc21	-10%	?	-9%	?	?
COc1ccc(/C=C/C(=O)N2CC3C[C@@H](C2)Cn2c3cccc2=O)cc1OC	/	/	-11%	/	/
CCOc1nc(NC(C)C)nc(N2CC3CC(C2)c2cccc(=O)n2C3)n1 (stereo not drawn)	?	20µM*	0%	11%	-28%
O=C1CC(N2CC=C(c3ccc(F)cc3)CC2)C(=O)N1c1ccc(F)cc1 (stereo not drawn)	31%	?	3%	-12%	25µM*
CNC(=O)Oc1ccc2ncccc2c1	46%	8%	2%	-2%	45µM*
C=C(C)[C@]12C[C@@H](C)[C@@]34O[C@](Cc5ccccc5)(O[C@@H]1[C@@H]3C=C(COC(=O)Cc1ccc(O)c(OC)c1)C[C@]1(O)C(=O)C(C)=C[C@@H]41)O2	/	/	22%	/	?
O=C1NC(=O)N(c2ccccc2F)C(=O)/C1=C/c1ccc(Sc2nc3ccccc3[nH]2)o1	?	22µM*	50µM*	32µM*	6.3µM*
CCCCOP(=O)(c1ccc(N(C)C)cc1)C(Nc1ccccc1)c1ccccc1 (stereo not drawn)	-32%	?	-23%	?	45µM*
COc1ccccc1N1CCN(Cc2cccc(OC)c2O)CC1	15%	?	2%	50µM*	45µM*
CCOC(=O)N1CCC(NC(=O)c2ccc3c(c2)N(Cc2cccc(C)c2)C(=O)c2ccccc2S3(=O)=O)CC1	42%	-20%	/	-13%	6%[59 µM]
CC(C)N(Cc1ccccc1)C(=O)CCS(=O)(=O)c1ccc2c(c1)oc(=O)n2C	51%	-4%	4%	-19%	71µM*
CC(C)=CC1C(C(=O)OCc2coc(Cc3ccccc3)c2)C1(C)C (stereo not drawn)	/	/	-3%	/	17%[12.7 µM]
S=C=S	/	/	24%	/	3%[59 µM]
C[C@H](N)[C@@H](O)c1ccccc1	/	/	-5%	/	28%[21.5 µM]
CCOC(=O)C(NC(=O)C(Cc1ccc(N(CCCl)CCCl)cc1)NC(C)=O)C(C)C (stereo not drawn)	17%	-11%	6%	-36%	?
COc1ccc(CCNC(=O)c2ccc3c(c2)N(Cc2cccc(Cl)c2)C(=O)CS3)cc1OC	13%	-23%	/	-16%	?
CC(CCC(=O)O)C1CCC2C3C(=O)C[C@@H]4CC(=O)CC[C@@]4(C)C3CC(=O)[C@]12C (stereo partly drawn)	/	/	7%	/	0%[59 µM]
SMILES	HP1b binding inh	JMJD2A Tudor	Sfp inh	BAZ2B inh	G9a inh
C[n+]1cccc(C(=O)NCC2CCCO2)c1 (stereo not drawn)	16%	-3%	-2%	-2%	?
NS(=O)(=O)c1nc[nH]c1[N+](=O)[O-]	5%	20µM*	/	/	/
Cn1c(O)c(C(=Nc2ccccc2)SCc2ccccc2Cl)c(=O)n(C)c1=O	20%	-22%	40µM*	50µM*	/
Clc1ccc2[nH]c3c(c2c1)CCNC3	15%	-18%	3%	-26%	79µM*
S=C(c1ccc(Cl)cc1)N1CCOCC1	-32%	-21%	40µM*	-2%	11µM*
Cc1ccccc1C1=NCC(=O)N(CC(=O)NCc2ccco2)c2sc3c(c21)CCCC3	-16%	89µM*	50µM*	-34%	-16%[12.7 µM]
CC(CCC(=O)O)C1CCC2C3CC[C@H]4CC(O)CC[C@@]4(C)C3CC[C@@]12C (stereo partly drawn)	/	/	-13%	/	-39%[2.33 µM]
CCOC(=O)c1sc(/N=C/c2c(O)n(-c3ccccc3)c(=O)[nH]c2=O)c(C#N)c1C	?	?	50µM*	?	?
Cc1cccc(NC(=O)CSc2ccc(-c3ccco3)nn2)c1	23%	-10%	?	-25%	28µM*
C1=CC2C3C=CC(C3)C2C1 (stereo not drawn)	47%	-6%	/	-6%	12%[0.501 µM]
CC(Oc1ccc(Br)cc1)C(=O)N(Cc1nc(-c2ccccc2)no1)C(C)C (stereo not drawn)	47%	16%	/	14%	-5%[59 µM]
O=C1NS(=O)c2cc([N+](=O)[O-])cc([N+](=O)[O-])c21 (stereo not drawn)	44%	-14%	18µM*	?	/
O=C(Cc1ccccc1)N1CCN(CCCc2ccccc2)CC1	?	0.32µM*	1%	56µM*	?
[N-]=[N+]=CC(=O)OCC(N)C(=O)O (stereo not drawn)	/	/	-9%	/	/
CC(=O)/C=C/c1ccccc1	28%	-9%	/	/	/
Cc1ccc(S(=O)(=O)NN)c(C)c1N1CCCC1=O	62%	-8%[11.4 µM]	56µM*	2%	/
COc1ccc2c(c1)CC[C@@H]1[C@@H]2CC[C@]2(C)[C@@H](NCCCCCCN3C(=O)C=CC3=O)CC[C@@H]12	/	/	16%	/	10%[59 µM]
S=c1[nH]nc(C2CC2)n1Cc1ccco1	8%	22µM*	-16%	1%	2.5µM*
Cc1ccc(N/N=C/C=C/c2ccco2)cc1	?	50µM*	/	/	/
CCN(CC)c1ccc(/C=C2\C(=O)NC(=O)N(CC3CCCO3)C2=O)cc1 (stereo not drawn)	4%	-27%	-29%	?	?
CC(C)N1C(=O)/C(=C/C=C/c2ccco2)C(=O)N(Cc2ccco2)C1=O	28µM*	14µM*	-81%	35µM*	/
COc1ccc(-c2n[nH]c(=S)n2-c2ccc3c(c2)OCCO3)cc1OC	8%	3.2µM*	?	-10%	/
COc1ccccc1-n1c(-c2ccco2)n[nH]c1=S	28%	22µM*	-24%	-1%	22µM*
COc1ccc(N2C(=O)CC(N3CCC(n4c(=O)[nH]c5ccccc54)CC3)C2=O)cc1 (stereo not drawn)	56%	-6%	8%	3%	40µM*
CN1CCN(c2ccc([N+](=O)[O-])cc2Cl)CC1	31%	-14%	11%	-9%	/
COc1cc(CNCCc2ccc3c(c2)OCO3)ccc1O	37%	-15%	5%	2%	0%[0.501 µM]
